The structures appear in SMILES notation. Records with an inconclusive call do not appear. Activity calls are given as the source filed them. The calls were made as follows: active = hit-call score of the fitted dose curve at least 0.9, where 1 is the maximum; inconclusive = response in the unintended direction; inactive = score below 0.9.

Estrogen receptor (Homo sapiens), sequence (P03372 whole entry, looked up): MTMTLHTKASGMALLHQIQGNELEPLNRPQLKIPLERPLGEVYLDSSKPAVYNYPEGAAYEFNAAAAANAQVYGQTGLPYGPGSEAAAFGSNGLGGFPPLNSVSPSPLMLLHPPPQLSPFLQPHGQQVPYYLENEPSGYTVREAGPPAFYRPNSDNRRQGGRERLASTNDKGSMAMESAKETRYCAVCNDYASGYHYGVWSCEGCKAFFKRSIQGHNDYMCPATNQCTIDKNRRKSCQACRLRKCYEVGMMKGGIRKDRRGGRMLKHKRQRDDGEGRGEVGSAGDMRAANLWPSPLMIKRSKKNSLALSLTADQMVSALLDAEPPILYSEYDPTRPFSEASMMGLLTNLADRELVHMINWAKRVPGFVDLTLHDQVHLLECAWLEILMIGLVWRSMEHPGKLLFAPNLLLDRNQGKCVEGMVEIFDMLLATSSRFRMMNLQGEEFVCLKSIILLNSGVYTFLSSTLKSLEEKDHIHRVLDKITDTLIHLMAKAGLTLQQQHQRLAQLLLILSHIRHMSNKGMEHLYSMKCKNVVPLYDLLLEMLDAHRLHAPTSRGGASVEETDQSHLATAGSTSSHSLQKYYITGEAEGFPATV

In the assay the target is Estrogen receptor (Homo sapiens) (UniProt P03372). The experiment in a line: NVS_NR_hER: NovaScreen (NVS) Nuclear Receptor Binding Assay for human Estrogen Receptor (ER) (AID 2283348). Here is the method:
NVS_NR_hER is a biochemical, single-readout assay that uses extracted gene-proteins from MCF7 in a cell-free assay. Measurements were taken 18 hours after chemical dosing in a 96-well plate.NVS_NR_hER is one of one assay component(s) measured or calculated from the NVS_NR_hER assay. It is designed to make measurements of radioligand binding, a form of binding reporter, as detected with scintillation counting signals by Lysate-based radiodetection technology.Data from the assay component NVS_NR_hER was analyzed into 1 assay endpoint. This assay endpoint, NVS_NR_hER, was analyzed in the positive analysis fitting direction relative to DMSO as the negative control and baseline of activity. Using a type of binding reporter, loss-of-signal activity can be used to understand changes in the binding as they relate to the gene ESR1. Furthermore, this assay endpoint can be referred to as a primary readout, because the performed assay has only produced 1 assay endpoint. To generalize the intended target to other relatable targets, this assay endpoint is annotated to the nuclear receptor intended target family, where the subfamily is steroidal.
Binding assays used specific radioligands (tritiated, iodinated) with non-radioactive competitive displacement ligands in agonist or antagonist protocols (as indicated) and various reference compounds and inhibitors to titrate specific binding to receptors and transporters. Most enzyme assays (CYPs, kinases, phosphatases, proteases, HDACs) used recombinant protein and specific substrates (fluorescence mostly, some colorimetric and radioactive) and inhibitors, followed by a biochemical separation of substrate and product. All assays for the biochemical HTS were initially run in duplicate at a single concentration (10 uM for CYP450 assays and 25 uM for all others). […] Each assay was run with positive and negative controls, and concurrent controls on every plate. The follow-up (secondary) screen tested active chemical-pairs in concentration series, as well as a few additional assays not tested in the primary screen, some selected negative inactives, and several cases re-run in the concentration series for confirmatory purposes.
As to `CC(C)(c1ccc(OCC2CO2)cc1)c1ccc(OCC2CO2)cc1` (stereo not given), the AC50 was 14200 nM (active).
For `CCOC(=O)/C=C(C)/C=C/C[C@@H](C)CCCC(C)C`, the call was inactive.
On the same count and under the same terms, next, `C=CC(=O)OCCCCCC(C)C`: “inactive”; `O=C(CCl)CCl`: “inactive”; `CC(=O)[O][Hg][c]1ccccc1`: “inactive”.
Consider `CC(C)c1ccc(CO)cc1`, for which the compound was classed as inactive.
As to `CCOP(=S)(OCC)SCSP(=S)(OCC)OCC`, the result was inactive.
The same measure, in the same setting: the entry for `COP(=S)(OC)Oc1cc(Cl)c(Br)cc1Cl` is “inactive”; for `CCC(C)(C)c1ccc(O)c(C(C)(C)CC)c1` it is “inactive”.
As for `COP(=S)(OC)Oc1ccc(Sc2ccc(OP(=S)(OC)OC)cc2)cc1`, the concentration at half-maximal activity (AC50) is 1730 nM (active).
For the compound `NNC(=S)NN`, the outcome was inactive.
Still for that read-out and setting: the entry for `O=C1CCCN1` is “inactive”; for `CC(C)C1CCC(Cc2ccc(Cl)cc2)C1(O)Cn1cncn1` (stereo not given) it is “inactive”; for `C=C(C)C(=O)[O][Sn]([CH2]CCC)([CH2]CCC)[CH2]CCC` it is “inactive”.
`C[C@H]1CCCC(=O)CCC/C=C/c2cc(O)cc(O)c2C(=O)O1`: the AC50 was 2.45 nM (active).
With `O=C(OC1CCCCC1)c1ccccc1C(=O)OC1CCCCC1`, the outcome was inactive.
Still for that read-out and setting: the entry for `CC1(C)CCC(Cc2ccc(Cl)cc2)C1(O)Cn1cncn1` (stereo not given) is “inactive”; for `O=C(Nc1ccc2[nH]ccc2c1)c1cc2cc(F)ccc2n1Cc1cccc(F)c1` it is “inactive”; for `CCC1(c2ccc(N)cc2)CCC(=O)NC1=O` (stereo not given) it is “inactive”.
In the case of `COP(=O)(OC)O/C(=C\Cl)c1cc(Cl)c(Cl)cc1Cl`, the result was inactive.
Still for that read-out and setting: the entry for `CC(C)(OO)c1ccccc1` is “inactive”; for `O=C(Cc1ccccc1)c1ccccc1` it is “inactive”; for `CC(C)(c1ccccc1)c1ccc(O)c(C(C)(C)c2ccccc2)c1` it is “inactive”.
`ClC1=C(Cl)[C@]2(Cl)[C@H]3[C@H]([C@H]4C=C[C@H]3C4)[C@@]1(Cl)C2(Cl)Cl`: the result was inactive.
For `CCC[CH2][Sn]([CH2]CCC)([CH2]CCC)[O]C(=O)c1ccccc1`, the half-maximal activity concentration (AC50) is 2940 nM (active).
Regarding `Clc1ccc(C2(Cn3cncn3)CC(Br)CO2)c(Cl)c1` (stereo not given), the outcome was inactive.
In the case of `BrCCBr`, the outcome was inactive.
Same read-out and setting: the entry for `Fc1ccc(C2(Cn3cncn3)OC2c2ccccc2Cl)cc1` (stereo not given) is “inactive”; for `COC(=O)c1sccc1S(=O)(=O)NC(=O)Nc1nc(C)nc(OC)n1` it is “inactive”.
The same measure, in the same setting: next, `CC(C)(C)c1cc(O)ccc1O`: “inactive”.

In general, AC50 refers to the concentration at which the activity in the assay is half-maximal.

These data come from PubChem BioAssay (EPA / NIEHS).
